# Reference: ChEMBL document CHEMBL3988442, “University of Dundee, Small-Polar-MMV Screening Library” (2021)
# About 13,000 (27%) of roughly 48,000 compounds showed an effect of 50% or more. Some of the results follow.
# Test system: Wolbachia pipientis
# Test: Anti-Wolbachia Cell-Based Screen
# Assay type: functional
# Set-up: scale not given: in the data most compounds retested in dose-response had high values
# Details: 5 µM
row,SMILES,Percent Effect [%]
1,CC(C)n1cc(C(=O)NCC(CO)Cc2cccs2)cn1 (stereo not given),100.7
2,Cc1nnc(-c2cccc(N3CCC(NC(C)CC(C)C)CC3)c2)s1 (stereo not given),13.1
3,NC(=O)[C@@H]1Cc2ccccc2CN1CCc1cccs1,-22.09
4,c1cc(-c2c[nH]nc2C2CCCCC2)nc(N2CCCCCC2)n1,78.4
5,CCCS(=O)(=O)NC1CCN(c2nnc(C)c(C)c2C#N)CC1,-4.578
6,CCNC(=O)[C@@H]1C[C@@H](NC(=O)c2cccnc2O)CN1Cc1ccsc1,9.29
7,Cc1cc(-c2cc(N)c(=O)n(CC(=O)N3CCCC(C)C3)n2)c(C)o1 (stereo not given),135.5
8,CNC(=O)CN1CCC(NC(=O)Cn2cc(C)c3ccccc32)CC1,-8.28
9,c1cc2ccc(N3CCN(Cc4ccc5c(c4)OCO5)CC3)nc2[nH]1,-12.23
10,Cc1noc(C)c1C(=O)NCC(C)N1CCc2ccccc21 (stereo not given),136.7
11,CC(=O)c1ccc(C(=O)Nc2ccnc(N(C)C)n2)cc1,-0.9205
12,CCOc1ccc(S(=O)(=O)NC(=O)c2c(C)noc2C(C)C)cc1,3.193
13,CCCC(=O)N1CCCC(c2cc3cccnc3c(O)n2)C1 (stereo not given),167
14,COc1ccc2cccc(CC(=O)NCc3nccc(N)n3)c2c1,-13.23
15,Cc1noc(C)c1C(=O)NCC(O)c1ccc(F)cc1F (stereo not given),3.33
16,COc1ccc(CC(=O)NC2(C)CCS(=O)(=O)C2)cc1F (stereo not given),7.488
17,Cc1cc(C)c(S(=O)(=O)Nc2c(C)noc2C)cc1C(=O)O,-6.139
18,O=C(NCc1cccnc1)c1ccc2nccn2c1,107.5

row,SMILES,Percent Effect [%]
1,Cn1c2c(c(=O)n1C)CN(C(=O)c1cccc(F)c1)CCC2,83.47
2,CCOCCn1nc(C)cc1C(=O)N1C[C@@H](C)[C@](O)(C2CC2)C1,-17.93
3,CCc1ccc2c(C3CN(S(C)(=O)=O)C3)ncn2c1,15.67
4,Cc1cc(C)n(C2CCCN(C(=O)c3ccc(F)cc3F)C2)n1 (stereo not given),0.0476
5,Cn1cc(C2(C)CN(C(=O)Nc3ccccc3F)CCO2)cn1 (stereo not given),1.448
6,CCS(=O)(=O)N1C[C@H]2CN(Cc3cccc(F)c3)C(=O)[C@H]2C1,106.4
7,O=C(C[S+]([O-])Cc1csc(C2CCCC2)n1)Nc1ccccc1 (stereo not given),0.09199
8,CN(Cc1cn2c(n1)CN(C(N)=O)CC2)Cc1ccco1,9.855
9,Cc1cnn(CCC(=O)N2CCN(c3ccc(C#N)cn3)CC2)c1,122.4
10,Cc1ncnc(N2CCN(C(=O)C3CC4(CCNCC4)CN3)CC2)c1C (stereo not given),-0.6445
11,COc1ccc2c(c1)CN(Cc1nc3ccsc3c(=O)[nH]1)CC2,-2.354
12,CCN1CC2(CCN(C(=O)N(C)C)CC2)COc2ccccc2S1(=O)=O,88.03
13,Cn1cc(C(=O)NCc2cn3c(n2)CN(Cc2ccccn2)CC3)cn1.O=C(O)C(F)(F)F.O=C(O)C(F)(F)F,1.361
14,O=C(NCCNc1cncc(Br)c1)c1ccc(O)cc1,-0.2825
15,CC(C)Cn1cc(C(=O)NC2CCS(=O)(=O)C2)c2ccccc2c1=O (stereo not given),107.3
16,CCN(C)S(=O)(=O)NC(C)c1cnc(N(C)C2CCCCC2)nc1C (stereo not given),-0.2104
17,Cc1ccccc1CCCN(Cc1ccccn1)S(C)(=O)=O,19.14
